PubChem BioAssay (NCATS)
“And” between values parts separate entries of the source, which are not always exact repeats. Identical values can stand only once. Inconclusive results are not listed. Some compounds were tested as several samples or in several runs, with calls that do not always agree. The source made the active and inactive calls. Calls come from the whole dose curve; as a rule, active = well fitted cell-killing curve with a large enough effect; inconclusive = small, poorly fitted or top-dose-only effect; inactive = flat fitted curve, though single readings scatter. Peptide text beside a SMILES is read from it. * marks the point of attachment. Cbz = O=C(OCc1ccccc1)*

Assay: Cellular viability qHTS for adrenocortical cancer (ACC) cell line NCI-H295R (AID 1963990); note: nearly all actives have a fitted effect of over 60% in size
Conditions: CellTiter-Glo ATP luminescence, 48 h; series mostly up to 46.1 µM; activity change, negative = viability loss: at the top concentration
From the text: PI: Naris Nilubol, MD Surgical Oncology Program, National Cancer Institute (NCI) National Institute of Health (NIH), Bethesda, Maryland Adrenocortical cancer (ACC) is a rare malignancy with poor survival outcomes and few treatment options. Currently, mitotane is the only FDA-approved therapy for ACC. Although adjuvant radiation therapy is rarely utilized, it has the potential to improve survival in select cases. Through a quantitative high-throughput drug screen (qHTS), we identified auranofin (AF), a thioredoxin reductase (TXNRD) inhibitor, as a promising candidate drug. This study aims to evaluate whether AF can enhance the efficacy of radiation therapy in the treatment of ACC. Two human ACC cell lines, SW-13 and NCI-H295R, were screened using the National Center for Advancing Translational Sciences (NCATS) Pharmaceutical Collection (NPC) and the Mechanism Interrogation PlatE (MIPE) library (~4,991 compounds). CellTiter-Glo (Cat # G7570, Promega, Madison, WI) was utilized to measure cell viability. Described herein are the results of the corresponding viability assay.
PROTOCOL TABLE (as described by Inglese J, Shamu CE and Guy RK. 2007) SEQUENCE No. (e.g., 1, 2, 3, etc.); […] (e.g., Cells, Incubation, Reagent, etc.); VALUE; DESCRIPTION. 1; Cells; 5 uL; white, solid-bottom, 1536-well tissue-culture treated plates. 2; Time; overnight culture at 37C with 5% CO2. 3; Compounds and control; 23 nL; Kalypsis pin tool (Wako USA) equipped with a 1536-well pin head to transfer to the assay plates. 4; Time; 48 hours; 37C with 5% CO2. 5; Reagent; 4 uL; CellTiter-Glo luminescent substrate mix. 6; Time; 20 min at room temperature. 7; Detection; Luminescence; ViewLux plate reader NOTES (numbers refer to Sequence numbers above) 1. NCI-H295R cells were harvested from a T175 flask and resuspended in ITS-supplemented DMEM serum-free medium at a concentration of 300 000 cells/mL. Then 5 uL of resuspended cells were dispensed into each well of white, solid-bottom, 1536-well tissue-culture-treated plates using a multidrop combi dispenser. The plates were covered with stainless steel gasket lids. 2-3. The plates were cultured overnight at 37C with 5% CO2. Twenty-three nL of compounds (eight selected concentrations from the NPC / MIPE) or positive control (10 mM stock of bortezomib) in DMSO was transferred to each well of the assay plate using a pin tool (Kalypsys, San Diego, CA, USA). The final concentration of the compounds in the 5 uL assay volume ranged from 0.5 nM to 46 uM. 4-6. After 48 hours of incubation at 37C and 5% CO2, 4 uL of CellTilter-Glo luminescent substrate mix (Promega, Madison, WI, USA) was added to each well. Then the plates were incubated for 20 minutes at room temperature. 7. After incubation, luminescence was measured using a ViewLux plate reader (PerkinElmer, Waltham, MA, USA) with a clear filter was used to measure the number of metabolically competent cells. To determine compound activity in the qHTS assay, the titration-response data for each sample was plotted and modeled by a four-parameter logistic fit yielding IC50 and efficacy (maximal response) values. Raw plate reads for each titration point were normalized relative to positive control ([…], 100% inhibition) and DMSO-only wells (basal, 0%). REFERENCES: Inglese J, Shamu CE and Guy RK, Reporting data from high throughput screening of small molecule libraries, Nature Chemical Biology, 2007, 3(8): 438-441. doi.org/10.1038/nchembio0807-438.

Row | Structure (SMILES) | activity change, negative = viability loss | Potency
1 | C[C@@H]1CN(Cc2ccc(F)cc2)[C@@H](C)CN1C(=O)c1cc2c(C(=O)C(=O)N(C)C)cn(C)c2cc1Cl | -13.7% (inactive) | –
2 | CN=C(NC#N)NCCSCc1csc(N=C(N)N)n1 | -8.85% (inactive) | –
3 | O=C(C1CCCCC1)N1CC(=O)N2CCc3ccccc3C2C1 (stereo not given) | – | inactive
4 | CCCNC(=O)Nc1ccc(Oc2ncnc3cc(OC)c(OC)cc23)cc1Cl | 4.45% (inactive) | –
5 | CCOC(=O)C(=O)c1csc(NC=O)n1 | -4.36% (inactive) | –
6 | CC[C@H](C)C(=O)O[C@H]1C[C@@H](C)C=C2C=C[C@H](C)[C@H](CC[C@@H]3C[C@@H](O)CC(=O)O3)[C@H]21 | – | inactive and 17.8 µM (active)
7 | C[C@H]1O[C@H](O[C@H]2[C@H](O)[C@@H](O)[C@@H](O[C@H]3[C@H](O)[C@@H](O)[C@H](O)O[C@@H]3CO)O[C@@H]2CO)[C@H](O)[C@@H](O)[C@@H]1N[C@H]1C=C(CO)[C@@H](O)[C@H](O)[C@H]1O | 16.7% (inactive) | –
8 | Cc1cc(=O)n(-c2ccccc2)n1C | 17.7% (inactive) | –
9 | COc1ccc(-c2nc(N3CCOCC3)c3sc(CN(C)c4ncc(C(=O)NO)cn4)cc3n2)cn1 | – | 0.0891 µM (active)
10 | C[C@@H](NCCCc1cccc(C(F)(F)F)c1)c1cccc2ccccc12 | – | 5.17 µM (active) and 8.91 µM (active)
11 | CC(=O)OC1C(C)OC(Oc2c(-c3ccc(O)cc3)oc3cc(O)cc(O)c3c2=O)C(O)C1OC(C)=O (stereo not given) | -1.23% (inactive) | –
12 | Cc1nn(C)c(COc2ccc(N3CCN(S(=O)(=O)N(C)C)CC3)cc2)c1-c1cccc2c(CCCOc3cccc4ccccc34)c(C(=O)O)n(CCN3CCOCC3)c12 | -14.1% (inactive) | –
13 | OC[C@@H](O)[C@@H](O)[C@H](O)[C@@H](O)CO | -5.07% (inactive) | –
14 | COc1cccc2c1c(O)c(C(=O)N(C)c1ccc(C(F)(F)F)cc1)c(=O)n2C | -14.1% (inactive) | –
15 | CC(COc1ccccc1)NC(C)C(O)c1ccc(O)cc1 (stereo not given) | 1.17% (inactive) | –
16 | CC(C)(C)NC[C@H](O)COc1cccc2c1CCCC2=O | 2.63% (inactive) | –
17 | COc1cc(OC)cc(OC)c1 | -6.51% (inactive) | –
18 | Cc1c(NC(C)C)c(=O)n(-c2ccccc2)n1C | -3.2% (inactive) | –
19 | C[C@@H]1CN(c2c(F)c(F)c3c(=O)c(C(=O)O)cn(C4CC4)c3c2F)C[C@H](C)N1 | 0.905% [at 20 µM] (inactive) | –
20 | CCOc1ccc(Cc2cc([C@@H]3O[C@H](CO)[C@@H](O)[C@H](O)[C@H]3O)ccc2Cl)cc1 | -10.5% (inactive) | –

Row | Structure (SMILES) | activity change, negative = viability loss | Potency
21 | COC(=O)Nc1nc2ccc(C(=O)c3ccccc3)cc2[nH]1 | – | 103 nM (active) and 141 nM (active)
22 | Cn1cc(-c2nc(N[C@@H]3CCCC[C@@H]3N)c(F)c3c2C(=O)NC3)cn1 | 0.124% [at 3.81 µM] (inactive) | –
23 | O=C(Nc1cc(Oc2cc(F)c(NC(=O)C3(C(=O)Nc4ccc(F)cc4)CC3)cc2F)ccn1)C1CC1 | 14.5% (inactive) | –
24 | O=c1n(CCCN2CCN(c3cccc(Cl)c3)CC2)nc2ccccn12 | 0.454% (inactive) | –
25 | O=C(O)c1ccccc1C(=O)Nc1ccc(-c2ccccc2)cc1 | -33.7% (inactive) | –
26 | COc1ccc(COc2ccc(Cc3cnc(N)nc3N)cc2OC)cc1 | -17.3% (inactive) | –
27 | CN(C)CCOC(=O)COc1ccc(Cl)cc1 | 4.15% (inactive) | –
28 | COC(c1ccccc1)(c1ccccc1)[C@H](Oc1nc(C)cc(C)n1)C(=O)O | – | inactive
29 | CC(C)C[C@@H](C=O)NC(=O)[C@H](CC(C)C)NC(=O)[C@H](CC(C)C)NC(=O)OCc1ccccc1 (Cbz-Leu-Leu-Leu-aldehyde) | – | 1.26 µM (active)
30 | O=C(NCCCNc1nc(Nc2cccc(CN3CCOCC3)c2)ncc1C1CC1)C1CCC1 | -0.459% (inactive) | –
31 | CNC1CCC(N(Cc2cccc(-c3ccncc3)c2)C(=O)c2sc3ccccc3c2Cl)CC1 (stereo not given) | – | 6.31 µM (active)
32 | CO[C@@H]1C(N(C)C(=O)c2ccccc2)C[C@H]2O[C@]1(C)n1c3ccccc3c3c4c(c5c6ccccc6n2c5c31)C(=O)NC4=O (stereo not given in full) | -25.4% (inactive) | –
33 | COc1ccc2[nH]c(S(=O)Cc3ncc(C)c(OC)c3C)nc2n1 (stereo not given) | – | inactive
34 | CN(C(=O)c1c(O)c2ccccc2n(C)c1=O)c1ccccc1 | – | inactive
35 | CC(=O)Oc1ccccc1C(=O)Nc1ncc([N+](=O)[O-])s1 | -0.748% (inactive) | –
36 | Cc1cnc(NC(=O)c2cc(Oc3cnc(C(=O)N(C)C)nc3)c3cc(C)oc3c2)cn1 | -25.3% (inactive) | –
37 | Cc1cc(C)c(S(=O)(=O)N(CCc2cccc(Br)c2)Cc2ccc(-c3cccc(S(C)(=O)=O)c3)cc2)c(C)c1 | -17.8% (inactive) | –
38 | CCc1cccc2c(CCO)c[nH]c12 | -6.17% (inactive) | –
39 | Oc1c(Cl)cc(Cl)c(Cl)c1Cc1c(O)c(Cl)cc(Cl)c1Cl | – | 2.06 µM (active)
40 | Cc1ccc(O)c2ncccc12 | – | 20.6 µM (active)
